High-throughput results as filed in PubChem BioAssay.
DAX1 inh-1: NR0B1 (DAX1) inhibition; P51843; HEK293 Gal4-DAX1 luciferase reporter, luminescence; inhibition, % at 6.75 µM; 340,000 tested, 0.99% active;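 active = inhibition above the mean over all tested compounds plus 3 SD, cut at about 4.2% in these data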;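 note: inhibition shows as a rise in luminescence from relieved DAX1 repression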
hgDAF12 agonist: agonists of H. glycines DAF-12 nuclear receptor | HEK293 GAL4-hgDAF12 UAS-luciferase reporter, agonist luminescence; normalized to butyrate control | activation, % at 6.8 µM | 370,000 tested, 1.8% active;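 active = activation above a cutoff set at the mean of all screened compounds plus 3 SD, cut at about 10% in these data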
hcDAF12 agonist: activators of H. contortus DAF-12 nuclear receptor | HEK293 hcDAF-12 lit1-tk-luc reporter, luminescence; 0% DMSO, 100% Δ7-dafachronic acid | activation, % at 6.8 µM | 370,000 tested, 1.4% active;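 active = activation above the mean of all tested compounds plus 3 SD, cut at about 5.5% in these data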
DAX1 inh-2: inhibitors of DAX1 repression of SF-1 activated StAR promoter; HEK293T StAR-luciferase reporter, SF-1/DAX-1 repression relief; inhibition, % at 6.8 µM; 370,000 tested, 1.1% active; AID 652010;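 active = inhibition above the mean over all tested compounds plus 3 SD, cut at about 3.6% in these data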;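 note: higher inhibition means more luminescence from relief of DAX-1 repression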
ssDAF-12 act: activators of S. stercoralis DAF-12 nuclear receptor | HEK293 ssDAF-12/GRIP1 lit1-tk-luc reporter, luminescence; % of 3 µM dafachronic acid response | activation, % at 6.8 µM | 370,000 tested, 1% active | AID 652126;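 active = activation above the mean over all tested compounds plus 3 SD, cut at about 0.9% in these data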
hgDAF12 conf: confirmation of H. glycines DAF-12 agonists. shares compounds with hgDAF12 agonist. HEK293 GAL4-hgDAF12 luciferase reporter, agonist mode; percent of butyrate response. activation, % at 6.8 µM. 3,300 tested, 80% active;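 active = mean activation over triplicate wells above the hit cutoff derived from the earlier primary screen, cut at about 11% in these data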
LXR ag 2: LXR-beta agonism as DAF-12 counter-screen; activation, % at 6.8 µM; shares compounds with hgDAF12 agonist; 3,300 tested, under 10 active; HEK293 Gal4-LXR luciferase reporter, 24 h;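 active = mean activation of the triplicate above a set limit carried over from the primary screen, none filed active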
Target sequence (P55055 whole entry, looked up, the tested form may be a part): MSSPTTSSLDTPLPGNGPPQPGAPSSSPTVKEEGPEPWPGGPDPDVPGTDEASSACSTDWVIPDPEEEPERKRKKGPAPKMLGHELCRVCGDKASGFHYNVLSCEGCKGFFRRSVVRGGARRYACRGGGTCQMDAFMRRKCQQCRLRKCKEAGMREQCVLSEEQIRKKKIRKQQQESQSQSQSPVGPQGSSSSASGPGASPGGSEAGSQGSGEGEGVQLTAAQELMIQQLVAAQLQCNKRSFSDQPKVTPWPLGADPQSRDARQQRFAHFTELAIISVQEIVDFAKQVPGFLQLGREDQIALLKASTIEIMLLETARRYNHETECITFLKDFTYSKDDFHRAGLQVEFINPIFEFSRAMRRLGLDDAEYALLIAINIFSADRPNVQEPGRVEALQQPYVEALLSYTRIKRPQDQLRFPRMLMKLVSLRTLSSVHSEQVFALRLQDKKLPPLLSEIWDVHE
Each line names hits and unclear results; the compound was inactive in the other large screens (follow-up assays come after a bar, where shown). Only some compounds are listed: those with a hit (about 4.1% of all), similar ones and a draw of the others.

O=c1oc2ccccc2cc1-c1cn2cccnc2n1	hgDAF12 agonist 14.3, DAX1 inh-2 4.1 | hgDAF12 conf 18.1 | LXR ag 2 inactive
CCOc1ccc(C(=O)Nc2cc(C)on2)cc1	hgDAF12 agonist 14.2 | hgDAF12 conf 14.5 | LXR ag 2 inactive
O=C(CCl)Nc1ccccc1C(=O)Nc1ccc2c(c1)OCO2	hgDAF12 agonist 19.1 | hgDAF12 conf inactive | LXR ag 2 inactive
Cc1c(C(=O)NCC2CCCO2)oc2ccc3c(c12)C(=O)CC(C)(C)O3 (stereo not given)	hgDAF12 agonist 16.6 | hgDAF12 conf 12.0 | LXR ag 2 inactive
COC(=O)[C@]12C[C@H](CC(=O)NCc3cccs3)C(=O)N(Cc3ccc(Cl)cc3Cl)C1=C[C@H](COCc1ccccc1)O[C@@H]2C	none (no result: DAX1 inh-1)
Cc1ccc(C2(C)NC(=O)N(CC(=O)Nc3ccc(-c4nc5ccc(C)cc5s4)cc3)C2=O)cc1 (stereo not given)	hgDAF12 agonist 23.7, ssDAF-12 act 1.1 | hgDAF12 conf 11.8 | LXR ag 2 inactive
COc1cc2c(c(OC)c1)[C@H](/C=C/c1ccccc1)[C@@H]([C@H](O)CO)OC2	none (no result: DAX1 inh-1)
COc1ccc(CN2C(=O)c3ccccc3C2c2nnnn2-c2c(C)cccc2C)cc1OC (stereo not given)	none (no result: DAX1 inh-1)
O=C(Nc1ccccc1)O/N=C/c1ccc(F)cc1	hgDAF12 agonist 15 | hgDAF12 conf 16 | LXR ag 2 inactive
O=C(Cc1ccccc1)Nc1ccc2c(c1)OC1(CCCC1)O2	hgDAF12 agonist 13.9 | hgDAF12 conf 14.6 | LXR ag 2 inactive
c1cnn2c(-c3ccc4c(c3)CCO4)cnc2c1	hgDAF12 agonist 14.0 (no result: DAX1 inh-1) | hgDAF12 conf inactive | LXR ag 2 inactive
Fc1ccc(N=C2NN=C(c3cc(F)ccc3F)CS2)cc1	hgDAF12 agonist 16.3 | hgDAF12 conf 10.6 | LXR ag 2 inactive
C/C(=N\NC(=O)c1cc(C)[nH]n1)c1cccs1	hgDAF12 agonist 17, DAX1 inh-2 4.5 | hgDAF12 conf 14 | LXR ag 2 inactive
COc1cccc(CCc2nnc(CCC(=O)NCCC3CCCCO3)o2)c1 (stereo not given)	none
C/C(=N\NC(=O)c1nn(C)c(C)c1Br)c1ccc(NC(=O)c2ccc(C)s2)cc1	hgDAF12 agonist 17.4 | hgDAF12 conf inactive | LXR ag 2 inactive
COc1ccc2c(=O)c3c(=O)n(CCc4ccccc4)c(C)nc3oc2c1	none (no result: DAX1 inh-1)
CCN(Cc1ccccc1)C(=O)C1C2C=CC3(CN(Cc4ccccc4)C(=O)C13)O2 (stereo not given)	none (no result: DAX1 inh-1)
Cc1c(C(=O)Nc2ccc(Oc3ccccc3)cc2)sc2nc3n(c(=O)c12)CCC3	none
COc1ccc(C2N=C(c3ccccc3)NO2)cc1OC (stereo not given)	DAX1 inh-1 5.9, hgDAF12 agonist 13.6, hcDAF12 agonist 6.1 | hgDAF12 conf 12.2 | LXR ag 2 inactive
COc1ccc(/C=N/n2c(C)nc3ccccc3c2=O)cc1	none
CC(=O)Cn1cnc2c(cnn2-c2ccc(C)c(C)c2)c1=O	hgDAF12 agonist 15 | hgDAF12 conf 12 | LXR ag 2 inactive
O=C(CN1CCCc2ccccc21)NCc1ccc(Cl)cc1	none (no result: DAX1 inh-1)
C=C(C)CN(CC)C(=O)CCc1nnc(CCCc2ccccc2)o1	hgDAF12 agonist 17.4 | hgDAF12 conf 11.9 | LXR ag 2 inactive
Cc1ccc(NC(=O)c2ccc(Cl)c(N3C(=O)C=CC3=O)c2)cc1	hgDAF12 agonist 14, DAX1 inh-2 3.8 | hgDAF12 conf inactive | LXR ag 2 inactive
COc1ccc(-c2coc3cc(OC)cc(OC)c3c2=O)cc1	none
CCn1c(O)c(C=Nc2ccccc2)sc1=S	hgDAF12 agonist 15.6, ssDAF-12 act 0.9 (no result: DAX1 inh-1) | hgDAF12 conf 17.6 | LXR ag 2 inactive
COc1cc(/C=C2\C(=O)N(C)C(=S)N2C)ccc1O	none
C#CCNC(=O)C[C@H]1C[C@@]2(C(=O)OC)C(=C[C@H](COCc3ccccc3)O[C@@H]2C)N(Cc2ccc(Cl)cc2Cl)C1=O	none (no result: DAX1 inh-1)
O=C(Nc1cccc([N+](=O)[O-])c1)OCc1ccc2c(c1)OCO2	none (no result: DAX1 inh-1)
O=S1(=O)c2ccc(Br)cc2OC[C@@H](c2ccccc2)N1Cc1cn(CCC2OCCCO2)nn1	none (no result: DAX1 inh-1)
O=C(c1ccc(-c2ccc(Cl)cc2Cl)o1)N1CCOCC1	DAX1 inh-1 4.4, hgDAF12 agonist 17.6 | hgDAF12 conf 12.2 | LXR ag 2 inactive
CCc1nc2ccc(C(=O)NCc3ccc(OC)cc3)cn2c1N(C)C(=O)Cc1ccccc1	none (no result: DAX1 inh-1)
